In PubChem BioAssay AID2060323 (National Center for Advancing Translational Sciences (NCATS), 2025):
Records with an inconclusive call do not appear. A call without a number means that no potency is given here. Calls of active or inactive are those of the source. Calls follow the shape of the dose curve; as a rule, active = well fitted activation curve with a large enough effect; inconclusive = small, poorly fitted or top-dose-only effect; inactive = no such curve, though single readings can be large or run the other way.

Target: Cellular tumor antigen p53 (Homo sapiens) (UniProt P04637)
Assay: Confirmatory qHTS for small molecule compounds that upregulate eGFP-tagged delta133p53alpha (in C-terminal) cells.
Details: delta133p53alpha-eGFP (C-terminal) reporter cells, GFP fluorescence upregulation; series mostly up to 57.5 µM
Source text: Assay Development and Screening Technology
National Center for Advancing Translational Sciences (NCATS),
National Institute of Health (NIH), Rockville, Maryland
Cellular senescence (CS) is one of the hallmarks of aging and age-related diseases. Senescent cells are characterized by an irreversible growth arrest, an increase in senescence-associated beta-galactosidase (SA-beta-gal) activity and p16INK4a expression, an activation of the DNA damage response pathways, and the emergence of a senescence-associated secretory phenotype (SASP).
Delta133p53alpha, a human/primate-specific p53 protein isoform, delays or inhibits the induction of CS and SASP in various types of human cells, including progeria-derived fibroblasts, primary normal astrocytes, and CD8+ T lymphocytes. Induction of delta133p53alpha with small molecule compounds may provide therapeutic opportunities for inhibition of senescence/SASP-associated pathologies in progeria syndromes, astrocyte-mediated neuroprotection in neurodegenerative diseases, and possibly prevention and treatment of a wider range of senescence- and aging-associated diseases.
Here we report the development and validation of a cell-based quantitative high throughput screening (qHTS) assay in 1,536-well format. This qHTS assay uses the NCI-H358 cell line with doxycycline-inducible expression of enhanced green fluorescent protein (eGFP)-tagged delta133p53alpha, which allows efficient and highly quantitative measurement of the protein levels.
PROTOCOL TABLE (as described by Inglese J, Shamu CE and Guy RK. 2007)
SEQUENCE No. (e.g., 1, 2, 3, etc.); […] (e.g., Cells, Incubation, Reagent, etc.); VALUE; DESCRIPTION.
1; Cells; 4uL; 800 doxycycline treated cells / well in doxycycline-free media, 1536-well black, clear-bottom low base Aurora microplates.
2; Compounds; 23 nL; Kalypsis pin tool (Wako) equipped with 1536-well pin heads, 5-azacytidine positive control.
3; Incubation; 24 hr; 37C, 5% CO2; 95% relative humidity.
4; Aspiration; 1x; BioTek EL406 washer dispenser (Agilent).
5; Fixing; 3.5% paraformaldehyde, BioTek EL406 washer dispenser (Agilent).
6; Washing; 1x PBS; BioTek EL406 washer dispenser (Agilent).
7; Nuclei staining; 1:1000 dilution of Hoechst 33342 (Thermofisher), BioTek EL406 washer dispenser (Agilent).
8; Incubation; 20 min; in the dark at room temperature.
9; Washing; 2x, 1x PBS (ThermoFisher), BioTek EL406 washer dispenser (Agilent).
10; Reagent; 10 uL; 1x PBS per well, sealed with clear adhesive tape.
11; Detection; Fluorescence, Acumen eX3 laser scanning cytometer (STP Labtech), GFP filters […].
NOTES (numbers refer to sequence numbers above).
1. NCI-H358 cells expressing eGFP-tagged delta133p53alpha were grown in T75 culture flasks and treated with doxycycline for 24h, at 10 ng/ml for eGFP-D133p53a cells (N-terminal cell) and 100 ng/ml for D133p53a-eGFP cells (C-terminal cells). Cells were trypsinized, counted using a Counted 3 Automated Cell Counter (Thermo Fisher), and diluted to a concentration of 200,000 cells/ml. A Multidrop Combi Reagent Dispenser (ThermoFisher) was used to dispense 800 cells/well in […] of doxycycline-free media, into 1536-well black/clear bottom low base plates (AuroraMicroplates).
2. After plating cells, 23 nl of compound library, DMSO vehicle control or positive control (5-azacytidine) were transferred by Pin Tool (Wako). The plate map layout was the same for each plate: (column 1) non-doxycycline treated cells + DMSO vehicle control; (column 2) doxycycline treated cells + DMSO vehicle control baseline; (column 3) doxycycline treated cells + positive control 57.5 uM final concentration 5-azacytidine; (column 4) doxycycline treated cells + serial dilution of 5-azacytidine, 16-point 1:2 titration spanning 1.8 nM to […] final concentration; (columns 5-48) doxycycline treated cells + titration of library compounds.
3. Cells were incubated at 37 °C, 5 % CO2, 95% RH with breathable metal lid for 24h.
4-10. […]

Cellular tumor antigen p53 (Homo sapiens), sequence (P04637 whole entry, looked up): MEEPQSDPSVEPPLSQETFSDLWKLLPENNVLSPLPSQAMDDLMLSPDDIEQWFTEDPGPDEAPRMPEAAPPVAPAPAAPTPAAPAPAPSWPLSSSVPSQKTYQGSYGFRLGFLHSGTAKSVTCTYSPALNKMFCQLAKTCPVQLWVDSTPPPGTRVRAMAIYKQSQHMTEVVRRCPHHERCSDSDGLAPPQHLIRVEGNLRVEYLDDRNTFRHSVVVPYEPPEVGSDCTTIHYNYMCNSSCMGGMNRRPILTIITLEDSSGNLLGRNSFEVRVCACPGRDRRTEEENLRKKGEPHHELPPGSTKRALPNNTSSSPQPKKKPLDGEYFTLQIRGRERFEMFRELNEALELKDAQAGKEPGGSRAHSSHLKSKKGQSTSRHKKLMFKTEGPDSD

With CCS(=O)(=O)Nc1cccc(C(=C2CCCCC2)c2cnc[nH]2)c1 as the compound, how does the Potency read?
The Potency was “inactive”.

For N[C@H](CCCCCP(=O)(O)O)C(=O)O, which Potency is on record?
Its Potency is “inactive”.

How did the Potency turn out when c1ccc2c(c1)OCC(C1=NCCN1)O2 (centres undefined) was run?
Its Potency is “inactive”.

Which Potency does the source give for CC1(C(=O)O)C2CCC(O2)C1(C)C(=O)O (centres undefined) here?
Its Potency is “inactive”.

With Cc1c2ccncc2c(C)c2c1[nH]c1ccccc12 as the compound, how does the Potency read?
Its Potency is 3.06 µM (active).

Which Potency does the source give for CN1C2CCC1CC(OC(c1ccccc1)c1ccccc1N)C2 (centres undefined) here?
The Potency was “inactive”.

How did the Potency turn out when c1ccc2c(c1)[I+]c1ccccc1-2 was run?
The Potency was 19.3 µM (active).

CP(=O)(O)C1=CCNCC1 was tested. Which Potency did it give?
The Potency was “inactive”.

O=C1/C(=C\c2ccccc2)C[C@@]2(O)[C@H]3Cc4ccc(O)c5c4[C@@]2(CCN3CC2CC2)[C@H]1O5 was tested. Which Potency did it give?
The Potency was 15.3 µM (active).

For C[C@]12Cc3cn4c(nc3C=C1CCC1C2CC[C@@]2(C)[C@H]1CC[C@@]2(O)C#N)nc1ccccc14 (some centres undefined), which Potency is on record?
Its Potency is 19.3 µM (active).

Which Potency does the source give for CC(=O)[C@H]1CC[C@H]2[C@@H]3CC[C@H]4C[C@](C)(O)CC[C@]4(C)[C@H]3CC[C@]12C here?
Its Potency is “inactive”.

For CC[C@@]1(O)C(=O)OCc2c1cc1n(c2=O)Cc2cc3ccccc3nc2-1, which Potency is on record?
The Potency was 1.72 µM (active).

CC1=NN=C(c2ccc(N)cc2)c2cc3c(cc2C1)OCO3 was tested. Which Potency did it give?
Its Potency is 34.3 µM (active).

For CCn1cnc2c(Nc3cccc(Cl)c3)nc(N[C@@H]3CCCC[C@@H]3N)nc21, which Potency is on record?
The Potency was 9.68 µM (active).
